Measurements reported in PubChem BioAssay AID1159580 (chemical genetic matrix, 2015).
The whole screen tested about 5,500 compounds, of which about 2,000 (36%) were called active. Roughly 18% stayed inconclusive and do not appear here. No stated cut-off is given here; in the data, active means normalized growth mostly below about 0.91 (no sharp cut-off); inconclusive means no clear call, values can overlap the other calls; inactive means mostly above about 0.92. This is one part of the list.

Test: chemical genetic growth profiling, strain panel (AID 1159580);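 further: tested at 20 µM; growth read once vehicle control cultures reached saturation at 30 °C; 1 = growth at the plate median or of vehicle wells; lower values mean less growth of the strain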
Details: S. cerevisiae deletion strains, growth OD

Measured: normalized growth

COc1cc2c(cc1-c1coc3c4c(c(OC)cc3c1=O)OC(C)(C)C=C4)OCO2
inactive: locus YAL013W, strain DEP1, hits give low values 0.934 | locus YAL021C, strain ccr4, hits give low values 0.993 | locus YAL026C, strain drs2, hits give low values 1.03 | locus YAL030W, strain snc1, hits give low values 1.03 | locus YBL061C, strain skt5, hits give low values 1.02 | locus YBR009C, strain hhf1, hits give low values 0.95 | locus YBR021W, strain FUR4, hits give low values 1.05 | locus YBR023C, strain chs3, hits give low values 0.971 | locus YBR171W, strain sec66, hits give low values 1.03 | locus YBR229C, strain ROT2, hits give low values 0.994 | locus YBR231C, strain swc5, hits give low values 1.04 | locus YBR279W, strain paf1, hits give low values 0.985 | locus YCL011C, strain gbp2, hits give low values 1 | locus YCL016C, strain dcc1, hits give low values 0.982 | locus YCL029C, strain bik1, hits give low values 0.985 | locus YCL061C, strain MRC1, hits give low values 1.01 | locus YCL069W, strain vba3, hits give low values 1.05 | locus YCR088W, strain abp1, hits give low values 1.05 | locus YDL005C, strain med2, hits give low values 1.04 | locus YDL035C, strain GPR1, hits give low values 0.998 | locus YDL040C, strain nat1, hits give low values 1.02 | locus YDL074C, strain BRE1, hits give low values 0.902 | locus YDL101C, strain DUN1, hits give low values 0.95 | locus YDL134C, strain PPH21, hits give low values 0.907 | locus YDL185W, strain tfp1, hits give low values 1.01 | locus YDL192W, strain arf1, hits give low values 0.966 | locus YDR001C, strain nth1, hits give low values 1.04 | locus YDR069C, strain doa4, hits give low values 1.04 | locus YDR101C, strain arx1, hits give low values 1 | locus YDR159W, strain sac3, hits give low values 0.981 | locus YDR162C, strain NBP2, hits give low values 0.884 | locus YDR297W, strain sur2, hits give low values 1.02 | locus YDR318W, strain mcm21, hits give low values 0.964 | locus YDR334W, strain swr1, hits give low values 1.04 | locus YDR335W, strain msn5, hits give low values 1.03 | locus YDR388W, hits give low values 0.986 | locus YDR502C, strain sam2, hits give low values 0.97 | locus YEL003W, strain gim4, hits give low values 1.02 | locus YEL037C, strain rad23, hits give low values 1.04 | locus YEL061C, strain CIN8 (second series), hits give low values 1.04 | locus YER015W, strain faa2, hits give low values 0.991 | locus YER016W, strain bim1, hits give low values 1.03 | locus YER110C, hits give low values 0.994 | locus YER111C, strain swi4, hits give low values 0.994 | locus YER155C, strain BEM2 (second series), hits give low values 0.926 | locus YER155C, strain BEM2, hits give low values 0.988 | locus YER167W, strain BCK2, hits give low values 1.01 | locus YFR010W, strain ubp6, hits give low values 1.07 | locus YGL078C, strain dbp3, hits give low values 0.983 | locus YGL086W, strain mad1, hits give low values 0.959 | locus YGL167C, strain pmr1, hits give low values 1.02 | locus YGL173C, strain kem1, hits give low values 1 | locus YGL227W, strain vid30, hits give low values 1.08 | locus YGL240W, strain doc1, hits give low values 0.984 | locus YGL248W, strain PDE1, hits give low values 0.929 | locus YGL253W, strain hxk2, hits give low values 1.01 | locus YGR135W, strain pre9, hits give low values 0.916 | locus YGR252W, strain gcn5, hits give low values 0.863 | locus YHR013C, strain ard1, hits give low values 0.991 | locus YHR027C, strain rpn1, hits give low values 1.03 | locus YHR030C, strain SLT2, hits give low values 0.968 | locus YHR079C, strain IRE1 (second series), hits give low values 0.995 | locus YHR094C, strain hxt1, hits give low values 1 | locus YHR129C, strain ARP1, hits give low values 0.959 | locus YHR142W, strain chs7, hits give low values 0.976 | locus YHR200W, strain rpn10, hits give low values 0.957 | locus YIL066C, strain RNR3, hits give low values 0.991 | locus YIL073C, strain SPO22, hits give low values 0.919 | locus YIL125W, strain kgd1, hits give low values 0.982 | locus YIR030C, strain dcg1, hits give low values 1 | locus YJL092W, strain hpr5, hits give low values 1.04 | locus YJL095W, strain BCK1 (second series), hits give low values 0.974 | locus YJL095W, strain BCK1, hits give low values 0.809 | locus YJL115W, strain asf1, hits give low values 1.04 | locus YJL129C, strain trk1, hits give low values 1.03 | locus YJL134W, strain LCB3, hits give low values 1 | locus YJL154C, strain vps35, hits give low values 1.04 | locus YJL164C, strain tpk1, hits give low values 0.968 | locus YJL166W, strain qcr8, hits give low values 0.933 | locus YJL168C, strain set2, hits give low values 0.985 | locus YJL187C, strain SWE1 (second series), hits give low values 0.938 | locus YKL009W, strain mrt4, hits give low values 1.01 | locus YKL068W, hits give low values 1 | locus YKL085W, strain MDH1 (second series), hits give low values 1 | locus YKL085W, strain MDH1, hits give low values 1 | locus YKL160W, strain elf1, hits give low values 0.927 | locus YKR001C, strain vps1, hits give low values 0.937 | locus YKR026C, strain gcn3, hits give low values 1.06 | locus YKR091W, strain srl3, hits give low values 1.02 | locus YLL001W, strain dnm1, hits give low values 1.01 | locus YLL026W, hits give low values 1.04 | locus YLL041C, strain sdh2, hits give low values 1.03 | locus YLR027C, strain aat2, hits give low values 0.992 | locus YLR039C, strain RIC1, hits give low values 0.788 | locus YLR058C, strain SHM2, hits give low values 0.984 | locus YLR102C, strain apc9, hits give low values 0.997 | locus YLR221C, strain rsa3, hits give low values 1.01 | locus YLR258W, strain gsy2, hits give low values 0.978 | locus YLR268W, strain sec22, hits give low values 0.998 | locus YLR320W, strain mms22, hits give low values 0.912 | locus YLR342W, strain FKS1 (second series), hits give low values 0.936 | locus YLR342W, strain FKS1, hits give low values 0.968 | locus YLR357W, strain rsc2, hits give low values 1.12 | locus YLR370C, strain arc18, hits give low values 0.973 | locus YLR371W, strain rom2, hits give low values 1.02 | locus YLR384C, strain iki3, hits give low values 1.03 | locus YML016C, strain PPZ1, hits give low values 0.987 | locus YML032C, strain rad52, hits give low values 0.963 | locus YML120C, strain ndi1, hits give low values 0.971 | locus YML124C, strain tub3, hits give low values 1 | locus YMR058W, strain fet3, hits give low values 1 | locus YMR078C, strain ctf18, hits give low values 0.986 | locus YMR125W, strain sto1, hits give low values 1.01 | locus YMR129W, hits give low values 1.03 | locus YMR205C, strain PFK2, hits give low values 0.919 | locus YMR223W, strain ubp8, hits give low values 0.928 | locus YMR231W, strain pep5, hits give low values 1.01 | locus YMR307W, strain GAS1, hits give low values 0.685 | locus YNL067W, strain RPL9B, hits give low values 0.956 | locus YNL209W, strain ssb2, hits give low values 1 | locus YNL248C, strain rpa49, hits give low values 1.1 | locus YNL250W, strain rad50, hits give low values 0.972 | locus YNL271C, strain bni1, hits give low values 0.991 | locus YNL298W, strain CLA4, hits give low values 0.953 | locus YNL307C, strain MCK1, hits give low values 0.907 | locus YNL322C, strain KRE1 (second series), hits give low values 1.04 | locus YNR049C, strain mso1, hits give low values 1.03 | locus YNR052C, strain pop2, hits give low values 0.944 | locus YOL006C, strain TOP1, hits give low values 0.842 | locus YOL012C, strain htz1 0.696 | locus YOL147C, strain pex11, hits give low values 0.996 | locus YOR001W, strain rrp6, hits give low values 1.02 | locus YOR061W, strain CKA2, hits give low values 1.02 | locus YOR069W, strain VPS5, hits give low values 0.973 | locus YOR070C, strain gyp1, hits give low values 0.992 | locus YOR080W, strain dia2, hits give low values 1.04 | locus YOR083W, strain WHI5, hits give low values 0.959 | locus YOR106W, strain vam3, hits give low values 0.996 | locus YOR136W, strain idh2, hits give low values 0.98 | locus YOR144C, strain elg1, hits give low values 0.993 | locus YOR184W, strain ser1, hits give low values 0.904 | locus YOR265W, strain rbl2, hits give low values 1.01 | locus YOR270C, strain vph1, hits give low values 0.871 | locus YOR290C, strain snf2, hits give low values 0.948 | locus YOR316C, strain cot1, hits give low values 0.985 | locus YPL078C, strain atp4, hits give low values 0.95 | locus YPL106C, strain sse1, hits give low values 1.05 | locus YPL240C, strain hsp82, hits give low values 1.04 | locus YPR119W, strain clb2, hits give low values 0.995 | locus YPR141C, strain kar3, hits give low values 0.999 | locus YPR163C, strain tif3, hits give low values 0.986 | locus YPR167C, strain met16, hits give low values 0.972 | strain wtn01, hits give low values 0.989
active: locus YDR137W, strain rgp1, hits give low values 0.654 | locus YDR195W, strain ref2 1.18 [resistant] | locus YDR392W, strain spt3, hits give low values 0.295 | locus YLR262C, strain YPT6 (second series), hits give low values 0.681 | locus YLR418C, strain cdc73, hits give low values 0.798 | locus YNL071W, strain lat1, hits give low values 0.799 | locus YNL233W, strain BNI4, hits give low values 0.868 | locus YPL051W, strain arl3, hits give low values 0.895
